We go through one compound from the supplement of paper PMC11001985.

Values without a mark were called inactive.

Chain of TTYH3 (lysine site: K340) (Q9C0H2 whole entry): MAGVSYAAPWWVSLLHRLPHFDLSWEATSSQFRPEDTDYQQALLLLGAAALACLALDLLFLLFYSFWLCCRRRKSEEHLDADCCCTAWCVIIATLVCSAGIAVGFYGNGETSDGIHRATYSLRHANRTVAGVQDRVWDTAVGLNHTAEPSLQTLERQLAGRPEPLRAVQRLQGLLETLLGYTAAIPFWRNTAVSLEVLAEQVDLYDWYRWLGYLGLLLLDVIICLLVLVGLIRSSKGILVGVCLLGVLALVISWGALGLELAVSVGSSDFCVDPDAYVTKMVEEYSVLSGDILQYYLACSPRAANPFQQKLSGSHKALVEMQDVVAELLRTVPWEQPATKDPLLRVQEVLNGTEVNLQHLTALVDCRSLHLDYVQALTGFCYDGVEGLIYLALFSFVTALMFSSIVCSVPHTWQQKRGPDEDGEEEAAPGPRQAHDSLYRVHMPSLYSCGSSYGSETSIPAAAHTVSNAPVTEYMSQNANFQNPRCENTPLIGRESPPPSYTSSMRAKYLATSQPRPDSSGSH

The assay addresses TTYH3 (lysine site: K340) (UniProt Q9C0H2). Nature of the assay: lysine labeling ratio R10:1 (500 µM / 50 µM probe), SILAC-ABPP in living cells; higher = lower intrinsic lysine reactivity toward the probe, active = 2 or less. The note with it: HeLa; probe concentrations 500 vs 50 µM. How it is done: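 Living HeLa cells (SILAC light/heavy) in PBS at room temperature were labeled with 50 µM versus 500 µM of the lysine-reactive, reductant-cleavable probe OPA-S-S-alkyne (SILAC labeling time not stated). Probe-modified peptides were CuAAC-biotinylated, captured on neutravidin and eluted with DTT/IAA, then quantified by LC-MS/MS. R = median peptide ratio per lysine (500/50 µM), combined over 3 forward and 3 reverse SILAC replicates. Ratios are capped at 20; R < 2 = hyper-reactive.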
Consider `C#CCNC(=O)CCSSCCC(=O)NCCc1ccc(C=O)c(C=O)c1`, for which the “lysine labeling ratio R10:1” value is 2.27.
